This note sets out measurements from PubChem BioAssay AID2314 (National Center for Advancing Translational Sciences (NCATS), 2010).

About 37,000 (12%) of roughly 300,000 compounds were called active. This excerpt belongs to a sample that is enriched for actives. Values without a mark were called inactive. No stated cut-off is given here; in the data, active means max response mostly above about 13% (no sharp cut-off); inactive means mostly below about 14%.

A short description of this assay: Cycloheximide Counterscreen for Small Molecule Inhibitors of Shiga Toxin. Further: read at 38.3 µM for the half of the compounds with a filed dose; 0% is about no effect. The settings on record: cell reporter, cycloheximide protein synthesis inhibition counterscreen; stronger effect = higher value.
For `NC(=O)c1ccccc1NC(=O)c1ccccc1F`, the max response was 14.9%.
With `Cc1cc(S(=O)(=O)NCc2ccccn2)c(Cl)cc1Cl` the figure was -3.82%.
With `CCc1ccc(-c2cc3c(=O)n(CC(=O)NCCCN4CCN(Cc5ccccc5)CC4)nc(C)n3n2)cc1` the figure was -1.84%.
With `CCOC(=O)C1=C(O)/C(=C/c2cc(C)n(-c3ccccc3)c2C)N=C1C` the figure was 10.2% (active).
As to `Cc1oc2nc(SCC(=O)Nc3ccc(S(N)(=O)=O)cc3)nc(NC(=O)c3ccccc3)c2c1C`, the max response was -2.02%.
Turning to `CC(C)n1c(COc2ccccc2)nc2ccccc21`, the max response was 2.4%.
In the case of `COc1ccc(C(=O)Nc2ccccc2C(=O)N2CCN(c3ccccc3)CC2)cc1`, the max response was 11.6%.
With `CC(=O)c1ccc(S(=O)(=O)N(C)CCCC(=O)N(C)Cc2ccccc2F)cc1` the figure was 2.54%; with `Cc1ccccc1C(=O)Nc1ccccc1Sc1ccccc1`, -2.65%; with `CCOc1ccc(C(=O)NCCCN2CCCC2=O)cc1`, 16.9% (active).
Turning to `CCCOc1ccc(NC(=O)C2CCCNC2=O)cc1` (centres undefined), the max response was 16.5%.
As to `COc1ccc(CNC(=O)/C(C#N)=C/c2cccc(OC)c2OC)cc1`, the max response is -1.4%.
Regarding `CCOCCOC(=O)C1=C(C)NC(=O)NC1c1ccc2c(c1)OCO2` (centres undefined), the max response is -1.93%.
With `Cc1cccc(N2Cc3ccccc3C2=NC(=O)c2ccc(Cl)nc2)c1` the figure was 35.1% (active); with `CCCn1nnnc1NCc1ccc(OC)cc1`, -1.31%.
For `COc1ccc(Nc2cc(Sc3ccc(OC)cc3)ncn2)cc1`, the max response was 12.3%.
With `Cc1nc2nc[nH]n2c(=O)c1C/C=C/c1ccccc1`, the max response was 10.1%.
On to `CCOc1ccc(C2c3[nH]c4ccccc4c3CCN2Cc2cccn2-c2ncccn2)cc1` (centres undefined), for which the max response was 0.0691%.
`CN1CCN(S(=O)(=O)c2cccc(C(=O)N3CCc4ccccc43)c2)CC1`: the max response is -1.65%.
With `CC(C)(C)c1ccc(/C=C/C(=O)Nc2ncccn2)cc1` the figure was 65.3% (active).
As to `CC(C)(C)C1CCC(OC(=O)CCC(=O)Nc2ccccc2)CC1` (centres undefined), the max response was 4.12%.
With `COc1ccc(CCNC(=O)CCC(=O)NC2CCCCC2)cc1OC` the figure was -1.91%; with `CCc1ccccc1NC1c2ccccc2C(=O)N1c1cccnc1` (centres undefined), 1.65%; with `Cc1ccnc(NC(=O)CCNS(=O)(=O)c2ccc(C)c(C)c2)c1`, 47.8% (active).
With `O=C(/C=C/NNC(=O)c1cccc(Br)c1)c1ccccc1` the figure was 22.3%; with `O=C1CN(Cc2ccccc2)S(=O)(=O)c2ccccc21`, -0.808%; with `CCCCC(=O)Nc1ccccc1N1CCN(c2ccc(F)cc2)CC1`, 5.13%.
On to `CCCS(=O)(=O)Nc1ccc(-c2cn3c(n2)SCC3)cc1`, for which the max response is 1.28%.
With `CC(C)(C)c1ccc(OC(=O)N2CCCCC2)cc1`, the max response is 54.1% (active).
Turning to `CCN1/C(=C/C(=S)Nc2ccccc2)Sc2ccccc21`, the max response is 44.5% (active).
With `Cc1ccc(Oc2cnn(-c3ccccc3)c(=O)c2Br)cc1`, the max response was 12.3%.
Consider `CCn1cc(C(=O)N[C@@H](C)C(=O)NCCO)c(=O)c2cc3c(cc21)OCO3`, for which the max response is -1.13%.
As for `CCn1cc(/C=C(\NC(=O)c2cc(OC)c(OC)c(OC)c2)C(=O)N2CCN(C)CC2)c2ccccc21`, the max response was -3.51%.
For the compound `O=C(Nc1ccccc1)C1CCN(C(=O)c2ccc(Br)cc2)CC1`, the max response was 11.6%.
With `COc1ccc(S(=O)(=O)N(C)CC(=O)Nc2ccc3c(c2)OCCO3)cc1OC` the figure was 18.2% (active).
With `CCOC(=O)c1c(-c2ccc(C)cc2)csc1/N=C(\C)C1=C(O)c2ccccc2C1=O` the figure was 11.2% (active); with `CCOC(=O)CSc1nnc(-c2ccco2)n1C`, -2.04%.
As to `CC(C)c1ccc(C(=O)OC2CCOC2=O)cc1` (centres undefined), the max response is 6.8%.
With `CCC1(C(=O)c2ccccc2)C(c2cccc([N+](=O)[O-])c2)C1(C(=O)OC)C(=O)OC` (centres undefined) the figure was -5.04%; with `COc1ccc(C2C3=C(CCCC3=O)N(CC(=O)O)C3=C2C(=O)CCC3)cc1`, -0.955%; with `CCn1cc(C(=O)NCC(=O)NC(C)(C)CO)c(=O)c2cc3c(cc21)OCO3`, 1.3%.
`CCC1C(=O)c2ccccc2N(C)C1=O` (centres undefined): the max response was -0.886%.
With `CCc1ccc2c(c1)C1(NN=C(c3ccccc3)S1)C(=O)N2` (centres undefined) the figure was 69.8% (active); with `O=C(Nc1cccc(F)c1)c1coc(=O)c(Br)c1`, 22.1% (active); with `COc1ccc(-c2csc(NC(=O)COC(=O)Cc3ccc(Cl)cc3Cl)n2)cc1`, 45.1% (active).
In the case of `O=C(NNC(=S)NC1CC2CCC1C2)c1ccc(Cl)cc1` (centres undefined), the max response was 11.9% (active).
With `CCC1=Nc2cc(C(=O)NCCN3CCCC3)ccc2Sc2ccc(C)cc21` the figure was 14.2%; with `CCC(=O)Nc1ccc(C(=O)NNC(=O)c2ccc(Cl)cc2)cc1`, -0.754%; with `COc1ccc(NC(=O)NCc2ccc3c(c2)OCO3)c(OC)c1`, -2.52%.
Regarding `CCOC(=O)N1CCC(NC(=O)c2ccc3nc(N4CCOCC4)sc3c2)CC1`, the max response was -1.55%.
As for `Cc1cc(OCC(=O)Nc2c(C)n(C)n(-c3ccccc3)c2=O)ccc1[N+](=O)[O-]`, the max response is 1.26%.
For the compound `CC(C)CC(COCc1ccc(Cl)cc1)N1CCN(C(=O)c2ccc(C(F)(F)F)cc2)CCC1=O` (centres undefined), the max response was -2.17%.
As for `Cc1ccc(NC(=O)CSCC(=O)NC2CCCCC2)cc1`, the max response is 1.06%.
Take `Cc1ccccc1N1CCN(C2CCCN(C(=O)c3cn4c(C)cccc4n3)C2)CC1` (centres undefined): the max response is -1.34%.
For the compound `COCCCNC(=O)[C@H]1N2C(=O)c3ccccc3C2SC1(C)C` (some centres undefined), the max response is -1.51%.
As to `Cc1ccc(NC(=O)CC2C(=O)N(Cc3ccccc3)C(=S)N2NC(=O)c2cccc(F)c2)c(C)c1` (centres undefined), the max response is -8.81%.
Regarding `COc1ccc(CCNS(=O)(=O)c2cccc3cccnc23)cc1OC`, the max response was -1.86%.
Take `COCC1CCCN(C(=O)c2ccc3oc(C(C)C)nc3c2)C1` (centres undefined): the max response is 12.4%.
Turning to `Cc1cc([N+](=O)[O-])c(-c2ccc(/C=N/n3cnnc3)o2)cc1Cl`, the max response was 15.8%.
`CCn1nc(C(=O)OCC(=O)N2c3ccccc3CC2C)c2ccccc2c1=O` (centres undefined): the max response is -2.9%.
As for `COc1ccc(CC(=O)N/N=C(\C)c2ccccn2)cc1`, the max response is -3.12%.
`Cc1ccc2[nH]cc(CCCN3C(=O)c4ccccc4C3=O)c2c1`: the max response was 10.1% (active).
For the compound `CC1CCCN(S(=O)(=O)c2ccc(N(C(=O)c3cnccn3)C(C(=O)NC3CCCCC3)c3cccs3)cc2)C1` (centres undefined), the max response was -3.46%.
In the case of `Cc1ccc(-c2nnc(-n3nnc4ccccc43)c3ccccc23)cc1`, the max response was 9.11%.
